Source: the supplement of paper PMC10849652
The full data set covers some 8,800 targets. This sample favours those with a hit. About 0.5% of all pairs of compound and target were hits.

How the values were obtained:
Assay in all cases: log2 fold change, soluble protein after heating vs DMSO (PISA); higher = thermal stabilisation; K562 lysate, 10 uM; active = over 0.2 and 3.5 SD of the protein, either way, in both replicates (recomputed)
[1] = compound: CCCS(=O)(=O)Nc1ccc(F)c(C(=O)c2c[nH]c3ncc(-c4ccc(Cl)cc4)cc23)c1F [vemurafenib]
Method in brief: (§1)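 To prepare the extract, K562 pellets were dounce-homogenised in PBS pH 7.4 with 1 mM MgCl2, giving crude material at 1 mg/mL protein. This was treated with 10 μM compound for 30 min, then heated in aliquots for 3 min over 48°C-58°C before pooling and addition of NP-40 to 0.5% at 4°C. Centrifugation at 21,000xg for 90 min left soluble protein in the supernatant, which TMTpro 16plex LC-MS/MS quantified with equalised channel sums. Results are log-two fold changes in thermal stability compared with solvent controls, from duplicates.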

[2] = compound: CCCS(=O)(=O)Nc1ccc(F)c(C(=O)c2c[nH]c3ncc(Cl)cc23)c1F
Method in brief: as §1

[3] = compound: CCN(CCCOc1ccc2c(Nc3cc(CC(=O)Nc4cccc(F)c4)[nH]n3)ncnc2c1)CCOP(=O)(O)O [barasertib]
Method in brief: as §1

[4] = compound: CC[C@@H]1C(=O)N(C)c2cnc(Nc3ccc(C(=O)NC4CCN(C)CC4)cc3OC)nc2N1C1CCCC1
Method in brief: as §1

[5] = compound: CC[C@@H]1C(=O)N(C)c2cnc(Nc3ccc(C(=O)N[C@H]4CC[C@H](N5CCN(CC6CC6)CC5)CC4)cc3OC)nc2N1C(C)C [volasertib]
Method in brief: as §1

[6] = compound: CCn1c(C(=O)N(C2CC2)C2CC2)cc2c3c(ncn3C)c(Nc3cc(C)n(C)n3)nc21
Method in brief: as §1

[7] = compound: CCn1cc(-c2ccnc3[nH]c(-c4cccc(CN(C)C)c4)cc23)c(-c2ccc(NC(=O)N(C)C)cc2)n1
Method in brief: as §1

[8] = compound: CN1CCC(CNc2ccc3ncc(-c4cccc(OC(F)(F)F)c4)n3n2)CC1
Method in brief: as §1

[9] = compound: CN1CCN(CCOc2cc(OC3CCOCC3)c3c(Nc4c(Cl)ccc5c4OCO5)ncnc3c2)CC1 [saracatinib]
Method in brief: as §1

[10] = compound: CN1CCN(c2nc(C3=C(c4c[nH]c5ccccc45)C(=O)NC3=O)c3ccccc3n2)CC1 [sotrastaurin]
Method in brief: as §1

[11] = compound: CN1CC[C@H](c2c(O)cc(O)c3c(=O)cc(-c4ccccc4Cl)oc23)[C@H](O)C1 [alvocidib]
Method in brief: as §1

[12] = compound: CN1CCc2c(c3ccccc3n2Cc2ccc(C(=O)NO)cc2)C1 [Tubastatin A]
Method in brief: as §1

[13] = compound: CNC(=O)C1=CC=CC=C1NC2=NC(=NC=C2Cl)NC3=C(C=C(C=C3)N4CCOCC4)OC
Method in brief: as §1

[14] = compound: CNC(=O)c1ccc(Nc2ncc(C(F)(F)F)c(NCc3nccnc3N(C)S(C)(=O)=O)n2)cc1 [defactinib]
Method in brief: as §1

[15] = compound: CNc1nc(-c2ccc3c(N)n[nH]c3c2)cc(N2C[C@@H](C(=O)NC3CCCCC3)CC[C@H]2C)n1
Method in brief: as §1

[16] = compound: COC(=O)N[C@@H](C)CNc1nccc(-c2cn(C(C)C)nc2-c2cc(Cl)cc(NS(C)(=O)=O)c2F)n1 [encorafenib]
Method in brief: as §1

[17] = compound: COC(=O)[C@H](CCSC)NC(=O)C1=C(C=C(C=C1)NC[C@H](CS)N)C2=CC=CC=C2
Method in brief: as §1

[18] = compound: COc1cc(Nc2ncc3c(n2)-c2ccc(Cl)cc2C(c2c(F)cccc2OC)=NC3)ccc1C(=O)O [alisertib]
Method in brief: as §1

[19] = compound: COc1cc2nc(-c3cc(F)ccc3O)nc(N[C@@H]3CNC[C@H]3C(C)(C)O)c2cc1OC
Method in brief: as §1

[20] = compound: COc1cc2ncnc(Nc3ccc(F)c(Cl)c3)c2cc1OCCCN1CCOCC1 [gefitinib]
Method in brief: as §1

Measured: log2 fold change

LIMK2 isoform 3 (UniProt P53671)
UniProt P53671, sequence (P53671 whole entry, looked up): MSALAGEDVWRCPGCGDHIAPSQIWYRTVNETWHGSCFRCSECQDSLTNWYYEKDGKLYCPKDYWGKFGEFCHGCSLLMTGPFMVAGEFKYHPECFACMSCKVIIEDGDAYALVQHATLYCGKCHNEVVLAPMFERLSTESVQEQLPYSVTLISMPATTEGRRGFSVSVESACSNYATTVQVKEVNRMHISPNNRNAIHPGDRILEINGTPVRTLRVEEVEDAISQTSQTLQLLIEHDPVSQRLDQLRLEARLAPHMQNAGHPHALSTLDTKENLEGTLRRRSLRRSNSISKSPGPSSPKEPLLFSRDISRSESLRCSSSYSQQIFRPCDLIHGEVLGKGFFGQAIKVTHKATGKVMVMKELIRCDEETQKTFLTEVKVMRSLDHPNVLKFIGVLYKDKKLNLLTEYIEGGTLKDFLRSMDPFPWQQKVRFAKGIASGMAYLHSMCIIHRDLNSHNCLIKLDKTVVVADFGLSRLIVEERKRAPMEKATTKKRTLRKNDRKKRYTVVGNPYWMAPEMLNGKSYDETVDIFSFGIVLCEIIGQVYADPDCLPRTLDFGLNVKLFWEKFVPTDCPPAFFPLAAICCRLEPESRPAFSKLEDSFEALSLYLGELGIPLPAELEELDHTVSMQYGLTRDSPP
inactive: [1] 0.031 | [2] 0.046 | [3] -0.062 | [4] -0.173 | [5] -0.002 | [6] -0.046 | [8] 0.023 | [9] -0.017 | [10] -0.05 | [11] -0.002 | [12] 0.02 | [13] 0.068 | [14] -0.026 | [15] 0.102 | [16] 0.204 | [17] -0.189 | [18] 0.031 | [19] 0.033 | [20] -0.141
active: [7] 0.963

MON2 isoform 5 (UniProt Q7Z3U7)
inactive: [1] -0.015 | [2] 0.025 | [3] 0.008 | [4] -0.029 | [5] -0.04 | [6] 0.019 | [7] -0.07 | [8] 0.062 | [9] -0.006 | [10] -0.003 | [11] 0.003 | [12] -0.149 | [13] 0.018 | [14] 0.023 | [15] -0.014 | [16] 0.034 | [17] -0.035 | [18] -0.004 | [19] 0 | [20] 0.005

LZTS1 (UniProt Q9Y250)
inactive: [1] -0.047 | [2] -0.034 | [3] 0.218 | [4] 0.042 | [5] 0.074 | [6] -0.53 | [7] 0.493 | [8] -0.132 | [9] 0 | [10] -0.116 | [11] 0.054 | [12] 0.326 | [13] -0.037 | [14] -0.101 | [15] 0.709 | [16] -0.071 | [17] 0.001 | [18] -0.022 | [19] 0.129 | [20] -0.08

MAP1S (UniProt Q66K74)
inactive: [1] -0.004 | [2] 0.041 | [3] 0.002 | [4] -0.035 | [5] -0.024 | [6] -0.01 | [7] -0.056 | [8] -0.022 | [9] 0.038 | [10] 0.037 | [11] 0.027 | [12] -0.072 | [13] -0.01 | [14] 0.018 | [15] -0.015 | [16] 0.008 | [17] 0.06 | [18] 0.006 | [19] -0.008 | [20] -0.021

MITD1 (UniProt Q8WV92)
inactive: [1] 0.044 | [2] 0.001 | [3] 0.057 | [4] 0.013 | [5] -0.07 | [6] -0.031 | [7] -0.269 | [8] -0.163 | [9] 0.024 | [10] 0.039 | [11] 0.021 | [12] 0.046 | [13] 0.044 | [14] -0.038 | [15] -0.026 | [16] -0.04 | [17] 0.143 | [18] 0.041 | [19] 0.018 | [20] 0.022

MOCS1 isoform 8 (UniProt Q9NZB8)
active: [20] 0.395
inactive: [1] 0.063 | [2] 0.022 | [3] 0.166 | [4] -0.043 | [5] -0.004 | [6] -0.015 | [7] -0.063 | [8] -0.013 | [9] 0.006 | [10] -0.018 | [11] -0.108 | [12] -0.008 | [13] 0.002 | [14] 0.113 | [15] -0.105 | [16] 0.039 | [17] -0.055 | [18] -0.099 | [19] 0.003

MAP4 (UniProt P27816)
inactive: [1] 0.01 | [2] -0.017 | [3] -0.016 | [4] 0.064 | [5] 0.033 | [6] -0.022 | [7] -0.042 | [8] 0.036 | [9] -0.009 | [10] -0.027 | [11] -0.023 | [12] 0.043 | [13] 0.016 | [14] -0.02 | [15] 0.037 | [16] -0.024 | [17] -0.031 | [18] -0.007 | [19] 0.014 | [20] -0.02

MAP2K7 isoform 4 (UniProt O14733)
inactive: [1] 0.073 | [2] 0.087 | [3] -0.02 | [4] 0.016 | [5] -0.04 | [6] 0.042 | [7] 0.004 | [8] -0.02 | [9] 0.032 | [10] 0.02 | [11] 0.023 | [12] -0.15 | [13] 0.023 | [14] -0.035 | [15] 0.036 | [16] -0.059 | [17] 0.177 | [18] 0.006 | [19] -0.009 | [20] -0.08

L3HYPDH (UniProt Q96EM0)
UniProt Q96EM0, sequence (Q96EM0 whole entry, looked up): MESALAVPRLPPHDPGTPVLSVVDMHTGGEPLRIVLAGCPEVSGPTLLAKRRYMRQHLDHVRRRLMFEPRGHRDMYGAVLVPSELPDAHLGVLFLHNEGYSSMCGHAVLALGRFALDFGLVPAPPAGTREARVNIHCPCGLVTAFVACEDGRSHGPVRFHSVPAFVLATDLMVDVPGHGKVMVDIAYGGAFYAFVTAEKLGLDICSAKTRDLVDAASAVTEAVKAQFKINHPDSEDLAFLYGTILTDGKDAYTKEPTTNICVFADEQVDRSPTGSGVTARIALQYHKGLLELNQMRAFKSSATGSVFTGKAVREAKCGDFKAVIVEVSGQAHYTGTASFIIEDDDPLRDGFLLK
inactive: [1] 0.04 | [2] 0.033 | [3] 0.015 | [4] 0.002 | [5] -0.017 | [6] 0.011 | [7] 0.01 | [8] 0.012 | [9] -0.027 | [10] -0.008 | [11] 0.023 | [12] -0.052 | [13] 0.005 | [14] -0.012 | [15] 0.022 | [16] -0.017 | [17] 0.039 | [18] -0.019 | [19] -0.005 | [20] -0.013

MIF4GD isoform 3 (UniProt A9UHW6)
UniProt A9UHW6, sequence (A9UHW6 whole entry, looked up): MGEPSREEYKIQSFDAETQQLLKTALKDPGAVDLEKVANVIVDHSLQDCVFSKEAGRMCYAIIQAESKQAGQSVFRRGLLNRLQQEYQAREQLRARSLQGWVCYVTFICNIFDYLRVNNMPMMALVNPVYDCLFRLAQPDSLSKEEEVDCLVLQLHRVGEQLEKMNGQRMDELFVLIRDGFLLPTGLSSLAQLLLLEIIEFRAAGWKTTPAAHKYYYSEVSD
inactive: [1] 0.016 | [2] 0.009 | [3] 0.051 | [4] -0.019 | [5] -0.012 | [6] 0.037 | [7] 0.028 | [8] 0.015 | [9] 0.02 | [10] 0.017 | [11] 0.021 | [12] 0.014 | [13] 0.002 | [14] -0.01 | [15] -0.066 | [16] -0.012 | [17] 0.01 | [18] -0.037 | [19] 0.007 | [20] 0.049

MED17 (UniProt Q9NVC6)
inactive: [1] 0.028 | [2] 0.007 | [3] 0.004 | [4] -0.023 | [5] -0.02 | [6] 0.002 | [7] -0.037 | [8] 0.013 | [9] 0.01 | [10] 0.031 | [11] -0.001 | [12] -0.093 | [13] 0.025 | [14] -0.035 | [15] -0.019 | [16] 0.03 | [17] -0.017 | [18] -0.012 | [19] 0.023 | [20] -0.015

KNL1 (UniProt Q8NG31)
UniProt Q8NG31, sequence (Q8NG31 whole entry, looked up): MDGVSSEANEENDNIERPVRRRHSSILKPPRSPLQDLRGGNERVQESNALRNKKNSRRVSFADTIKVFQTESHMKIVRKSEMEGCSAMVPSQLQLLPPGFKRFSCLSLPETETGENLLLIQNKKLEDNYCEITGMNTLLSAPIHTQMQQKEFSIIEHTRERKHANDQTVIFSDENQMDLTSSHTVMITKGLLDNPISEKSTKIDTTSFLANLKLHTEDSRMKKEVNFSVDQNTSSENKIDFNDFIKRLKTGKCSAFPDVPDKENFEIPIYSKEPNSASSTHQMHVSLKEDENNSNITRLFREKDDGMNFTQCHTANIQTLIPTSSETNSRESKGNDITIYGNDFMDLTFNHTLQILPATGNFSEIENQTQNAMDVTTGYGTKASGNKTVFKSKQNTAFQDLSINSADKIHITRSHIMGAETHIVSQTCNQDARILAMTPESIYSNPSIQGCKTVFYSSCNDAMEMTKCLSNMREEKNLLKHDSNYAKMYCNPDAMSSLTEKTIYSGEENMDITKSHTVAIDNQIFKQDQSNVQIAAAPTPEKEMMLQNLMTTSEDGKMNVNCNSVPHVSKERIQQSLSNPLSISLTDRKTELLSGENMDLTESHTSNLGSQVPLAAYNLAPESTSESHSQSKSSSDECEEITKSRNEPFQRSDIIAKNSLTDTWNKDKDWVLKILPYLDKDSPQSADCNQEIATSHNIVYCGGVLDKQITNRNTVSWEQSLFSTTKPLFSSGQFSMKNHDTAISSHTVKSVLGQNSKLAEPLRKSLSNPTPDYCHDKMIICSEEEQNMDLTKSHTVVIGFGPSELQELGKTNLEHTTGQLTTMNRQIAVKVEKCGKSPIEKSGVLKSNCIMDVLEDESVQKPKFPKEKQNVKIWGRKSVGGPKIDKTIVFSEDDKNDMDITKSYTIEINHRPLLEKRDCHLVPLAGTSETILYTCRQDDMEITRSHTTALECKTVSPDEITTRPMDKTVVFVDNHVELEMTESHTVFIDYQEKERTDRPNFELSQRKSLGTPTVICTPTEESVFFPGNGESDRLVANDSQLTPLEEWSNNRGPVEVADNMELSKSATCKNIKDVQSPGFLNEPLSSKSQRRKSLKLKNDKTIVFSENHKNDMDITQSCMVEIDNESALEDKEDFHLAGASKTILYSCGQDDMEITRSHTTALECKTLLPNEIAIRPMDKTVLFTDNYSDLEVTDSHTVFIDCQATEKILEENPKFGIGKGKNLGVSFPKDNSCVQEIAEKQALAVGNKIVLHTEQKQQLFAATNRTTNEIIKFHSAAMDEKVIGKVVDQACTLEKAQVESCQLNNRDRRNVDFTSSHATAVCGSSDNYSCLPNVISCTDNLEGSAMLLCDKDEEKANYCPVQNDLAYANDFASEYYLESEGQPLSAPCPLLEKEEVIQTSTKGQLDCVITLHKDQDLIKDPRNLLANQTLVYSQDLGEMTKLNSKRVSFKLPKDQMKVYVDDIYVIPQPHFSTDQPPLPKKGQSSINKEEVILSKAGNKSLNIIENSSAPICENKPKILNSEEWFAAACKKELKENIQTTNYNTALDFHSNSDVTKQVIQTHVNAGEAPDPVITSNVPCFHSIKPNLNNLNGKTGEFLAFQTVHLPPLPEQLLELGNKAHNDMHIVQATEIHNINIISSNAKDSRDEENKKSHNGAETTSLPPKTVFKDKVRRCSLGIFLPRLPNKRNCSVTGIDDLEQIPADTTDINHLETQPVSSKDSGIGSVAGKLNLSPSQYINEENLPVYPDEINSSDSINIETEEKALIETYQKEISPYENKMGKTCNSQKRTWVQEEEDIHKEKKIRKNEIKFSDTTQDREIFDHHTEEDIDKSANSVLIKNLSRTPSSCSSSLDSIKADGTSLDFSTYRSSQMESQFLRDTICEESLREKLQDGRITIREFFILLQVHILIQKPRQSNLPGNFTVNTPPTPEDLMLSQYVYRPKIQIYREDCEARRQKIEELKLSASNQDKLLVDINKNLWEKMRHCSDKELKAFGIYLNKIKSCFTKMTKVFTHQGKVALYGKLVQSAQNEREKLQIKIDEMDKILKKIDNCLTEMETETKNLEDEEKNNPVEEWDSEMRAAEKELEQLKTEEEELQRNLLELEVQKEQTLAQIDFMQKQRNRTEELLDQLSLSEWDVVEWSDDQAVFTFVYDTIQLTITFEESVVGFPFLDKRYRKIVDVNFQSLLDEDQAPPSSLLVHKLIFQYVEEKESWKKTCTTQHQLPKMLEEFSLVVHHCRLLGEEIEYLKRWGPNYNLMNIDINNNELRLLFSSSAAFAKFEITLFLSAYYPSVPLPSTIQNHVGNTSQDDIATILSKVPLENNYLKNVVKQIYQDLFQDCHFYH
inactive: [1] -0.031 | [2] 0.064 | [3] 0.011 | [4] -0.015 | [5] -0.044 | [6] -0.012 | [7] 0.015 | [8] 0 | [9] 0.006 | [10] 0.025 | [11] -0.008 | [12] -0.073 | [13] 0.024 | [14] -0.007 | [15] 0.018 | [16] 0.043 | [17] 0.055 | [18] -0.032 | [19] 0.004 | [20] 0.008

KIF21A isoform 5 (UniProt Q7Z4S6)
inactive: [1] 0.03 | [2] 0.041 | [3] 0.005 | [4] -0.038 | [5] -0.026 | [6] -0.025 | [7] 0.165 | [8] -0.101 | [9] 0.037 | [10] 0.017 | [11] 0.106 | [12] -0.066 | [13] 0.022 | [14] 0.007 | [15] 0.008 | [16] -0.016 | [17] 0.09 | [18] -0.033 | [19] -0.002 | [20] -0.012

MORC3 (UniProt Q14149)
UniProt Q14149, sequence (Q14149 whole entry, looked up): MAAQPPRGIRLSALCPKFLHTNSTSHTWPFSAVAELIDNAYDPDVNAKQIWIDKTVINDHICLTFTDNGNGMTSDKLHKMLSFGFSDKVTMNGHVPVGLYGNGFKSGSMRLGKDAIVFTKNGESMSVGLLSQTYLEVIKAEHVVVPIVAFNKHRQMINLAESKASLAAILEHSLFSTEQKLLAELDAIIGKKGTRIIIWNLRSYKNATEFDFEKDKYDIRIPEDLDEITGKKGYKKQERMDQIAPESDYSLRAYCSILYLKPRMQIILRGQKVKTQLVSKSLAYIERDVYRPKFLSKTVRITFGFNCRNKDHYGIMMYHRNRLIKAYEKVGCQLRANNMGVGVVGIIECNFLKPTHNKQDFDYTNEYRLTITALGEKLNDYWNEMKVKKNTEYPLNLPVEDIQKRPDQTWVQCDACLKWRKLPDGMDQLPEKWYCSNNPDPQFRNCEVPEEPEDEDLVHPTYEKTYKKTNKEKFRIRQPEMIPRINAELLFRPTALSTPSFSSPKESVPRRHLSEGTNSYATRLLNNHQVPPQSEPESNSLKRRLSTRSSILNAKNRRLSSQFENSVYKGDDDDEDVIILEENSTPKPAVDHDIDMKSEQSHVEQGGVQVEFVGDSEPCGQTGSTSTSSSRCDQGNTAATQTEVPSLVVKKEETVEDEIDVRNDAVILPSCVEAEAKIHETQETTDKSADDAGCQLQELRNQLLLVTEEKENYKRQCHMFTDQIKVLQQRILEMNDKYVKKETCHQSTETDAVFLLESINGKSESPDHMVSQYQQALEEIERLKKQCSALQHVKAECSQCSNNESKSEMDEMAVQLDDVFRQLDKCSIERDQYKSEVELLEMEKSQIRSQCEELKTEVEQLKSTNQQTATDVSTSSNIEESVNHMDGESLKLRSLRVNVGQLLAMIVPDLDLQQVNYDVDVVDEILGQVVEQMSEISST
inactive: [1] 0.025 | [2] 0.01 | [3] 0.019 | [4] -0.03 | [5] -0.077 | [6] 0.007 | [7] -0.007 | [8] -0.055 | [9] 0.004 | [10] 0.006 | [11] -0.015 | [12] -0.098 | [13] 0.017 | [14] 0.018 | [15] -0.028 | [16] 0.007 | [17] 0.038 | [18] -0.003 | [19] 0.021 | [20] -0.01

LARS (UniProt Q9P2J5)
inactive: [1] -0.005 | [2] 0.006 | [3] 0.006 | [4] -0.069 | [5] -0.063 | [6] 0.045 | [7] 0.008 | [8] -0.058 | [9] -0.023 | [10] -0.002 | [11] 0.051 | [12] -0.153 | [13] 0.006 | [14] 0.023 | [15] -0.054 | [16] 0.001 | [17] 0.097 | [18] 0.01 | [19] -0.013 | [20] -0.007

KLC1 isoform 6 (UniProt Q07866)
UniProt Q07866, sequence (Q07866 whole entry, looked up): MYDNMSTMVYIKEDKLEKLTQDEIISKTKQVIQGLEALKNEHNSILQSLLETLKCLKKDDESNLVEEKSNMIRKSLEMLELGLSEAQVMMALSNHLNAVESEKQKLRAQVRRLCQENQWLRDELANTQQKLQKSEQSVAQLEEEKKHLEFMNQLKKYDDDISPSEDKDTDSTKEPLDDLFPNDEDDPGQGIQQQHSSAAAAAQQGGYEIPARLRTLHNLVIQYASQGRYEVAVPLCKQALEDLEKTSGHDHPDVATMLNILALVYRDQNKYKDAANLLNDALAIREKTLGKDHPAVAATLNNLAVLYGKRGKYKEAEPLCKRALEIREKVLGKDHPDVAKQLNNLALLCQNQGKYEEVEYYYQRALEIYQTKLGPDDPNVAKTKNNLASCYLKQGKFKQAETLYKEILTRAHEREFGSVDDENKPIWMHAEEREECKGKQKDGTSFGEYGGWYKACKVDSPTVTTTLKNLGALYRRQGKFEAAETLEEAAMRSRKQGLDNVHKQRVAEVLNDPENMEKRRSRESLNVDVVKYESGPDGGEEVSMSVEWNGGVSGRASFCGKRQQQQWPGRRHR
inactive: [1] 0.003 | [2] 0.004 | [3] -0.002 | [4] 0.012 | [5] -0.04 | [6] 0 | [7] 0.019 | [8] -0.063 | [9] 0.015 | [10] -0.011 | [11] -0.015 | [12] -0.038 | [13] 0.02 | [14] -0.003 | [15] -0.018 | [16] 0.002 | [17] 0.002 | [18] 0.002 | [19] 0.014 | [20] -0.009
